In PubChem BioAssay AID1942 (Johns Hopkins Ion Channel Center, 2009):
About 580 (24%) of roughly 2,400 compounds were called active. Only a sample is shown. A number with no mark means an inactive call.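 How the source made its calls: active means activity change at or above the mean plus 3 SD of buffer wells without dofetilide, per plate; inactive means the rest.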

These molecules were tested against Potassium voltage-gated channel subfamily KQT member 2 (Rattus norvegicus) (UniProt O88943) (assay: KCNQ2 potentiation in CHO cells – cell-based, FluxOR thallium flux, counter-screen for hERG block protector project, confirmation (AID 1942;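 further: normalized value minus buffer-control mean plus three SD of buffer wells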)). Settings: FluxOR thallium flux fluorescence, at 10 µM, stronger effect = higher value.
Chain of Potassium voltage-gated channel subfamily KQT member 2 (Rattus norvegicus) (O88943 whole entry, looked up): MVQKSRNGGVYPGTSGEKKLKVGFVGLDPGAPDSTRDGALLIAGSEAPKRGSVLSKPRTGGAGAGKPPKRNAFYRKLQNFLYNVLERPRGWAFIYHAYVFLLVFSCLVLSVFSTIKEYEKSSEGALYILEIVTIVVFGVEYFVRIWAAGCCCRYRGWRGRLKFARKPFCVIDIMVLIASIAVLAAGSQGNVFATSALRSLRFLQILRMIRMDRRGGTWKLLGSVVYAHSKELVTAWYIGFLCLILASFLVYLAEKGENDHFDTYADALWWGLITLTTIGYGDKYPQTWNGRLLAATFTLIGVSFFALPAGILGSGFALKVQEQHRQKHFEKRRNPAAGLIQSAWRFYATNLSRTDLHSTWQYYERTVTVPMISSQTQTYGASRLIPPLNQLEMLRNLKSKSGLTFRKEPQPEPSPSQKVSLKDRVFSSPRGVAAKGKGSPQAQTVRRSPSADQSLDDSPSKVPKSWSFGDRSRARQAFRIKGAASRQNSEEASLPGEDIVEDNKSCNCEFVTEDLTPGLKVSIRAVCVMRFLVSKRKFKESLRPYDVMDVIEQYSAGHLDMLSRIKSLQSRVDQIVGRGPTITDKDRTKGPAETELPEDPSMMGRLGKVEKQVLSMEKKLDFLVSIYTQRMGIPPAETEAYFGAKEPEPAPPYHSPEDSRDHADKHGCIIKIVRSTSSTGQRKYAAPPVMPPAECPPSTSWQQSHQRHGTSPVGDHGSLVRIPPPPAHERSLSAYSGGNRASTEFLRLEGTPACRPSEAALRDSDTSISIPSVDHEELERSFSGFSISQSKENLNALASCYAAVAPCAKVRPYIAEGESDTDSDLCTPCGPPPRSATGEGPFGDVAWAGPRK
Molecule O=C1CC(N2CCN(c3ccccc3Cl)CC2)C(=O)N1c1ccc(F)cc1 (stereo not drawn) has an activity change, less the hit threshold of -9.2%. For Cc1cc(C)c(Cn2c3ccccc3c3cnn(CC(=O)NCc4ccccn4)c(=O)c32)c(C)c1, the activity change, less the hit threshold was -12.3%. CCOc1cc(NC(=S)N2CCC(C(N)=O)CC2)c(C(=O)OC)cc1OCC gave an activity change, less the hit threshold of -11.5%. For CC(=O)CSc1ncnc2sc3c(c12)CCC(C)C3 (stereo not drawn), the activity change, less the hit threshold was 89.9% (active). CCCOc1ccc(C(=O)N(CC(C)C)c2c(N)n(Cc3ccccc3)c(=O)[nH]c2=O)cc1 was tested, and the activity change, less the hit threshold was -17.9%. For O=C(NC(=S)Nc1nc2ccccc2s1)c1ccco1, the activity change, less the hit threshold was 40.4% (active). Molecule CNc1nc(N)nc(OC(C(F)(F)F)C(F)(F)F)n1 has an activity change, less the hit threshold of -11%. Molecule CCc1nnc(NC(=O)CCC(=O)N2CCN(C3CCCCC3)CC2)s1 has an activity change, less the hit threshold of -21.4%. COc1cccc2sc(Nc3nnc(-c4cccs4)o3)nc12 was tested, and the activity change, less the hit threshold was 53.9% (active). COc1ccc(-c2cc(=O)oc3cc(OCC(C)=O)ccc23)cc1 was tested, and the activity change, less the hit threshold was -20.9%. In the case of COc1ccc(Cl)cc1C(=O)Nc1cccnc1Cl, the activity change, less the hit threshold was -15.9%. O=C(N/N=C1/C(=O)c2cccc3cccc1c23)c1ccc(Cl)cc1 was tested, and the activity change, less the hit threshold was 73.4% (active). With Cc1ccc(NN=Nc2nc3c([nH]2)c(=O)n(C)c(=O)n3C)cc1 the activity change, less the hit threshold was -16.4%. With CCCOC(=O)CN1C(=O)c2ccc(C(=O)OCCC)cc2C1=O the activity change, less the hit threshold was -12.2%. With CN(C)c1ccc(NC(=O)CCCc2ccccc2)cc1 the activity change, less the hit threshold was 0.2% (active). With NC(=O)c1nn2c(C(F)(F)F)cc(-c3ccccc3)nc2c1Br the activity change, less the hit threshold was -18.2%. CCOC(=O)CP(=O)(c1ccccc1)c1ccccc1 gave an activity change, less the hit threshold of -20%. In the case of Cc1sc2ncnc(SCC(=O)c3ccc(O)cc3O)c2c1C, the activity change, less the hit threshold was 2.9% (active). For CCc1ccc(NC(=O)C(=O)NNC(=O)COc2cccc(OC)c2)cc1, the activity change, less the hit threshold was 14.3% (active). Work on O=[N+]([O-])c1cccc(/C=N/N=C\c2ccccc2)c1 yielded an activity change, less the hit threshold of -20.8%. In the case of O=C(O)c1ccc(Cl)cc1Nc1nc2cc(Cl)ccc2o1, the activity change, less the hit threshold was -1.7%. Molecule O=C(NCc1cccnc1)Nc1ccc2c(c1)OCO2 has an activity change, less the hit threshold of -26%. In the case of CNC(=S)Nc1sc2c(c1C(=O)OC)CCC2, the activity change, less the hit threshold was 8.9% (active). CC(C)(C)C1(O)CC(C(F)(F)F)=NN1C(=O)Cc1ccc([N+](=O)[O-])cc1 (stereo not drawn) showed an activity change, less the hit threshold of -20.8%. For Cc1cc(C(=O)NCc2ccc(S(N)(=O)=O)cc2)ccc1[N+](=O)[O-], the activity change, less the hit threshold was -13.6%. C/C(=N\N1CCN(C2c3ccccc3-c3ccccc32)CC1)c1ccncc1 was tested, and the activity change, less the hit threshold was -19.2%. With COc1ccc(Br)cc1CNc1ccccc1 the activity change, less the hit threshold was -21.6%. Molecule COC(=O)CSc1nnc(COc2ccc3ccccc3c2)o1 has an activity change, less the hit threshold of -16%. For CN(C)/C=C1/C(=O)N(c2ccc([N+](=O)[O-])cc2)N=C1c1ccccc1, the activity change, less the hit threshold was -5.3%. In the case of Cc1ccc(-c2csc3nc[nH]c(=S)c23)cc1, the activity change, less the hit threshold was 41% (active). In the case of Cc1ccccc1NC(=O)CN1C(=O)S/C(=C\c2ccc(-c3cccc(C(=O)O)c3C)o2)C1=O, the activity change, less the hit threshold was -22.4%. In the case of Cc1ccc(C(=O)COC(=O)C2CCC2)cc1, the activity change, less the hit threshold was 2.2% (active). CC1=NN(C(=O)c2ccccc2Br)C(O)(c2ccc(Cl)cc2)C1 (stereo not drawn) showed an activity change, less the hit threshold of -27.3%. CCN(CC)C(=O)CN1C(=O)C2CC=C(Cl)CC2C1=O (stereo not drawn) showed an activity change, less the hit threshold of -12.3%. Nc1nc2c(s1)CCc1c-2cnn1-c1ccccc1 was tested, and the activity change, less the hit threshold was -29.6%. Work on CC1(C)CC(NC(=O)c2ccc(Cl)cc2Cl)CC(C)(C)N1 yielded an activity change, less the hit threshold of -23.3%. C=CCn1c(=S)[nH]c2cc(-c3ccccc3)sc2c1=O showed an activity change, less the hit threshold of -4.4%. With CC(C)(C)c1cc(-c2n[nH]c(=S)n2-c2ccccc2F)n[nH]1 the activity change, less the hit threshold was 11.5% (active). Molecule Cc1c(OC(C(=O)O)c2ccccc2)ccc2c(-c3ccccc3)cc(=O)oc12 (stereo not drawn) has an activity change, less the hit threshold of -7%. In the case of NC(=O)c1ccsc1NC(=O)CS(=O)(=O)c1ccccc1, the activity change, less the hit threshold was -4.3%. For CCc1ccc(C(C)NC(=O)c2ccc(F)cc2)cc1 (stereo not drawn), the activity change, less the hit threshold was 21.6% (active). For O=c1c2ccc(Cl)cc2nc(-c2cccc(C(F)(F)F)c2)n1O, the activity change, less the hit threshold was 118% (active). Work on O=C1OC(/C=C/c2ccccc2)=NC/1=C/c1ccco1 yielded an activity change, less the hit threshold of -29%. CCC(=O)N1c2ccc(C)cc2C2=NNC(=S)NC21O (stereo not drawn) was tested, and the activity change, less the hit threshold was -16.9%. CC1CN(S(=O)(=O)c2ccc(-c3nc4ccccc4s3)cc2)CC(C)O1 (stereo not drawn) gave an activity change, less the hit threshold of -3.8%. Cc1c(N2C(=O)/C(=C\c3ccccc3O)SC2=S)c(=O)n(-c2ccccc2)n1C was tested, and the activity change, less the hit threshold was 68.6% (active). For CCC1(C)CC2(CCCN(CCC(=O)c3ccccc3)C2)CCO1 (stereo not drawn), the activity change, less the hit threshold was -25%. With S=c1nc(Cc2ccc(Cl)cc2)[nH]c2ccccc12 the activity change, less the hit threshold was 28.2% (active). With COc1cc(Br)cc(C=Nc2cccc(C(F)(F)F)c2)c1O the activity change, less the hit threshold was 5.7% (active). O=C(NN1C(=O)C2C(c3ccccc3)C=CC(c3ccccc3)C2C1=O)c1ccncc1 (stereo not drawn) showed an activity change, less the hit threshold of -42.5%. Cc1cc(C(F)(F)F)n(-c2ccc(N)cc2)n1 gave an activity change, less the hit threshold of -13.2%. For O=C(CC1CCCC1)Nc1ccc2c(c1)CCC2, the activity change, less the hit threshold was 54.5% (active). In the case of CN1C(=O)NC(c2cccc([N+](=O)[O-])c2)C2=C1CC(C)(C)CC2=O (stereo not drawn), the activity change, less the hit threshold was -22.1%. COc1ccc(C(CC(=O)O)NC(=O)C(c2ccccc2)c2ccccc2)cc1 (stereo not drawn) showed an activity change, less the hit threshold of -23.8%. CCN1C(=O)[C@H]2[C@@H](c3ccc(-c4ccc(OC)cc4)cc3)N[C@@](C)(C(=O)OC)[C@H]2C1=O was tested, and the activity change, less the hit threshold was -17.6%. C[n+]1ccccc1COc1ccc(C(C)(C)C)cc1 was tested, and the activity change, less the hit threshold was -21.7%. O=C(N/N=C/c1ccc2cccc(OCc3ccccc3)c2n1)c1ccc(Br)cc1 gave an activity change, less the hit threshold of -9.5%. In the case of Cc1ccc(C(=O)NC(=S)N(C)C2CCCCC2)cc1, the activity change, less the hit threshold was 5.4% (active). Molecule O=C(NC(=S)Nc1cccc(Cl)c1N1CCCCC1)c1ccco1 has an activity change, less the hit threshold of -12.3%. In the case of CN(Cc1ccccc1)C(=S)NC(=O)c1cccs1, the activity change, less the hit threshold was 7.6% (active). For CCCOc1ccc(OC(=O)c2ccc(Br)o2)cc1, the activity change, less the hit threshold was 6.3% (active). CN1N=C(C(=O)N2CCc3c([nH]c4ccccc34)C2c2c(F)cccc2Cl)CCC1=O (stereo not drawn) was tested, and the activity change, less the hit threshold was -22.4%. In the case of C/C(=N\NC(=S)Nc1cccc(C)c1)c1ccco1, the activity change, less the hit threshold was -13.9%.
